HCMV antiviral – human cytomegalovirus inhibition; actives 4.5% (n = 410,000); activity change, negative = inhibition, % at 57.5 µM; HFF cells, HCMV-luciferase reporter, 72 h; stronger effect = lower value; in the data active = activity change below about -60%; inconclusive = no clear call, values can overlap the other calls; inactive = above about -39%
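Steps: HFFs plated, 16 h 37C; compounds added; HCMV-luciferase added to MOI 1 PFU/cell; 72 h 37C; OneGlo reagent, 5 min room temperature; luminescence read, normalized to controls.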
Vaccinia Venus – inhibitors of vaccinia virus (Venus reporter); Vaccinia virus Venus reporter expression, fluorescence; Potency, µM (doses to about 36.5 µM), actives largely listed as inhibitors; actives 0.46% (n = 330,000); AID 720580; calls by dose curve; tested in A549 cells; note: nearly all actives have a fitted effect of over 30% in size
Vaccinia mCherry – vaccinia inhibition (mCherry reporter). Potency, µM (titrated, usually from 36.5 µM), hits mostly inhibitors. actives 0.63% (n = 310,000). Vaccinia virus mCherry reporter infection, fluorescence; calls by dose curve; tested in A549 cells; note: nearly all actives have a fitted effect of over 35% in size
Lassa entry inh – blocks Lassa virus binding to or entry into cells. Lassa virus pseudotype entry inhibition, cell reporter. Potency, µM (top dose mostly 37.9 µM), usual class: inhibitors. actives 1.2% (n = 300,000). AID 540256; calls by dose curve; tested in HEK293 cells; note: nearly all actives have a fitted effect of over 50% in size
HCV inh – inhibitors of hepatitis C virus infection; Huh7.5.1 HCVcc-Cre infection, luciferase reporter, 44 h; Potency, µM (titrated, usually from 41.8 µM), actives largely listed as inhibitors; actives 3.4% (n = 340,000); active = well fitted inhibition curve with a large enough effect; inconclusive = small, poorly fitted or top-dose-only effect, or another doubt; inactive = no such curve, though single readings can be large or run the other way
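After 44 h co-culture of compound, cells and HCVcc-Cre (~0.5 moi), substrate is added for 15 min at room temperature and luciferase measured over 15 sec. Cells were seeded at 1,000/well and pre-cultured 4 h.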
Marburg entry inh – Marburg virus entry inhibition; Potency, µM (highest dose often 37.8 µM), hits mostly inhibitors; AID 540276; Marburg virus pseudotyped entry inhibition, cell reporter; actives 1.8% (n = 300,000); calls by dose curve; tested in HEK293 cells
Large screens that a line does not name were inactive. Most compounds without a hit are left out; they make up all but 7.8% or so of the library.

O=C1CCCc2c1[nH]c1c(Br)cccc21	Vaccinia Venus 11.2µM (no result: Vaccinia mCherry)
Cc1ccc([C@H]2C[C@@H](O)[C@H](n3cc(COC(=O)c4ccccc4)nn3)CN2CC2CCCCC2)cc1	HCMV antiviral -89 (no result: HCV inh, Marburg entry inh)
Clc1ccc2nc[nH]c2c1	none (no result: HCMV antiviral, Lassa entry inh, HCV inh, Marburg entry inh)
O=C(Nc1cccc(S(=O)(=O)N2CCCCC2)c1)c1ccc(S(=O)(=O)C(F)F)cc1	HCMV antiviral -63.7, Lassa entry inh inconclusive, HCV inh inconclusive, Marburg entry inh 4.47µM
Cc1ccc(-c2nnc(SCc3ccccc3C#N)o2)cc1	Marburg entry inh inconclusive (no result: HCV inh)
N#Cc1nc(COc2ccccc2)oc1N1CCCC1	Marburg entry inh inconclusive
O=C(CCCCCn1c(=S)[nH]c2ccc(N3CCOCC3)cc2c1=O)NCc1cccc(Cl)c1	HCMV antiviral -71, HCV inh inconclusive, Marburg entry inh inconclusive
CCCCCc1c(-c2cccc(Cl)c2)ncn1CCc1ccccc1OC	none (no result: Lassa entry inh, HCV inh, Marburg entry inh)
CCCCn1nc(NC(=O)c2cccs2)c2cc3cc(OC)ccc3nc21	HCV inh 10µM, Marburg entry inh inconclusive (no result: Vaccinia mCherry)
CSc1ccc(CCNC(=O)c2ccc3c(Cl)c4c(nc3c2)CCCC4)cc1	HCMV antiviral inconclusive, Vaccinia Venus inconclusive, Vaccinia mCherry inconclusive, Lassa entry inh inconclusive (no result: HCV inh)
CCOc1cc(C(=O)Nc2ccc(-c3nc4ccccc4s3)cc2Cl)cc(OCC)c1OCC	none (no result: HCV inh, Marburg entry inh)
CCCn1c2c(c(O)c(C(=O)Nc3ccc(OC)cc3)c1=O)CCCC2	HCV inh 11µM (no result: Vaccinia mCherry)
CCOC(=O)c1c(-c2ccc(F)cc2)csc1NC(=O)c1c(-c2ccccc2)noc1C	HCMV antiviral -68, Vaccinia mCherry inconclusive, Lassa entry inh 8.9µM, HCV inh inconclusive, Marburg entry inh 3.5µM
CCC(O)CNC(=O)c1cnn(-c2nccc(-c3cc(C)sc3C)n2)c1C1CC1 (centres undefined)	none (no result: HCMV antiviral, Lassa entry inh, HCV inh, Marburg entry inh)
COc1cc(NC(=O)CSc2ccc(-c3sc(-c4ccccc4)nc3C)nn2)cc(OC)c1	none (no result: HCV inh, Marburg entry inh)
CC1CC(C)CC(C)C(O)C(C#N)=CC=CCC(C2CCCC2C(=O)O)OC(=O)CC(O)C(C)C1 (centres undefined)	HCMV antiviral -97, Vaccinia Venus 1.1µM, Vaccinia mCherry inconclusive, Lassa entry inh 1.4µM, HCV inh inconclusive, Marburg entry inh 0.45µM
COc1ccc([C@H]2C[C@H](O)[C@@H](n3cc(COC(=O)c4ccccc4)nn3)CN2C(=O)C2CCCCC2)cc1	HCMV antiviral -83, Marburg entry inh inconclusive (no result: Lassa entry inh, HCV inh)
COc1cccc(-c2cc3c(Nc4cccc(F)c4)nccc3[nH]2)c1	none (no result: Vaccinia Venus, Vaccinia mCherry, Lassa entry inh, HCV inh, Marburg entry inh)
Cc1ccc(C(C(=O)NC(C)(C)C)N(CCCN2CCOCC2)C(=O)c2ccc(-c3ccccc3)[nH]2)o1 (centres undefined)	HCMV antiviral -74
COc1cc(C(CC2=C(c3ccccc3)Cc3ccccc32)NC(=O)C(F)(F)F)cc(OC)c1OC (centres undefined)	none (no result: HCMV antiviral, Vaccinia Venus, Vaccinia mCherry, Lassa entry inh, HCV inh)
Cc1ccc(NC(=O)c2cccc(S(=O)(=O)N3CCN(C)CC3)c2)cc1F	HCV inh 12.6µM, Marburg entry inh inconclusive
CCOc1ccc(Cl)cc1CNCCCSc1nnnn1C	none (no result: HCV inh)
O=C1N=C2C=CC=CC2c2ccccc21 (centres undefined)	none (no result: HCMV antiviral, Vaccinia Venus, Vaccinia mCherry, Lassa entry inh, HCV inh)
CCNC(=S)NNC(=O)c1ccccn1	Vaccinia Venus inconclusive, Vaccinia mCherry inconclusive, Lassa entry inh inconclusive, Marburg entry inh inconclusive
COc1cccc(OC)c1OCC(C)CNCC1CCCO1 (centres undefined)	Vaccinia Venus inconclusive, Vaccinia mCherry inconclusive, HCV inh 1µM
CCOc1ccccc1CNC(=O)c1cnn(-c2ccc(C)cc2)c1-n1cccc1	HCMV antiviral inconclusive, Lassa entry inh inconclusive (no result: HCV inh, Marburg entry inh)
CN(CC(=O)Nc1ccc(OC(F)(F)F)cc1)C(=O)c1ccc(N2CCCC2=O)cc1	HCMV antiviral -69.7, HCV inh 4.47µM (no result: Vaccinia Venus, Vaccinia mCherry, Lassa entry inh, Marburg entry inh)
CN(C)c1cccc(C(=O)N/N=C/c2ccccc2F)c1	Lassa entry inh 10µM, Marburg entry inh inconclusive
COc1ccc(/C=N/NC(=O)c2nc(-c3ccccc3)n(-c3ccccc3)n2)c(O)c1	HCMV antiviral inconclusive, Vaccinia Venus inconclusive, Vaccinia mCherry 3.2µM, Lassa entry inh inconclusive, HCV inh inconclusive, Marburg entry inh inconclusive
COc1ccc(N=C2NN=C(c3c(C)[nH]c4ccccc34)CS2)cc1	HCMV antiviral inconclusive, Lassa entry inh inconclusive, HCV inh inconclusive, Marburg entry inh 11µM
CCOC(=O)c1c(CS(=O)(=O)c2ccccc2)n(C)c2cc(Br)c(O)c(CN(C)C)c12	HCMV antiviral inconclusive, HCV inh inconclusive
CCCCCCN1C[C@@H](O)[C@H](n2cc(COC(=O)c3ccccc3)nn2)C[C@@H]1c1ccc(OC)cc1	HCMV antiviral -101 (no result: Lassa entry inh, HCV inh, Marburg entry inh)

Screening results as filed in PubChem BioAssay.
